Reference: PubChem BioAssay (NCI)
Values joined by “and” are separate entries in the source; they are usually repeats but may differ in a detail not shown here. Identical values can stand only once. Compounds without any hit were thinned out: in the full panel of roughly 83,000, 20% have a hit.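 Testing used 96-well plates and a 48-hour single-concentration exposure. Example: -40 means 40% of the starting cells died.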 Active and inactive are the calls of the source. The calls were made as follows: active = growth percent below 10; inactive = the rest.

The compounds below were run on MDA-MB-468 breast (assay: NCI-60 one-dose screen, 48 h (100 = growth as untreated, 0 = no growth, -100 = all killed)). Details: 10 µM unless noted.
CC(C)(C)c1ccc(C(=O)Nc2sc3c(c2C(N)=O)CCC(O)C3)cc1 (stereo not given) was tested, and the growth was 32.3% (inactive).
COCCCNc1nc(NC(=O)c2cc(Br)cc(C(F)(F)F)c2)cc(-c2cccnc2)n1 was tested, and the growth was 82.8% (inactive).
CCN(CC)CCCCCCNc1ccnc2cc(Cl)ccc12 was tested, and the growth was 61.1% (inactive).
With CC(C)OC(=O)Nc1cc(F)ccc1F the growth was 92.8% (inactive).
In the case of Cc1cc(C(=O)NN)c(C#N)c(=O)[nH]1, the growth is reported as 122% (inactive).
With CCOC(=O)C1=C(NC)OCC1=O the growth was 90.7% (inactive).
For NC(=O)c1c(NC(=O)c2cccc(C(F)(F)F)c2)sc2c1CCC(=O)C2, the growth was -38.1% (active).
Cc1ccc(/C=C/CC(=O)Nc2ccc(C(=O)Nc3ccc(F)cc3N)cc2)cn1 was tested, and the growth was 53.5% (inactive).
For C=C1CC[C@@H]2C(C)(C)[C@H](O)CC[C@@]2(C)[C@@H]1COc1ccc2ccc(=O)oc2c1, the growth was 44.1% (inactive).
For Cc1nccc2c3ccc(OCc4cn(-c5ccccc5)nn4)cc3n(CCCc3ccccc3)c12, the growth was 49% (inactive).
O=C1C=C(Nc2ccccc2)c2ccccc2C1=O was tested, and the growth was 78% (inactive) and 76.9% (inactive).
For Clc1ccccc1N=Cc1ccc2c(c1)OCO2, the growth was 101% (inactive).
For N#CC1=C(/N=C/c2ccccc2)Oc2c(ccc3ccccc23)C1c1ccc([N+](=O)[O-])cc1 (stereo not given), the growth was 102% (inactive).
In the case of COc1ccc(C(=O)/C=C/c2cc(C(=O)c3cc(OC)c(OC)c(OC)c3)ccc2OC)cc1, the growth is reported as 47.2% (inactive).
With C=C1C(=O)O[C@H]2[C@H]1CC/C(COC(=O)NCc1[nH]nc3ccccc13)=C\CC[C@@]1(C)O[C@@H]21 the growth was 20.4% (inactive).
In the case of COc1cccc2c(=O)c3c(sc12)c(NCCCN)nc1ccccc13, the growth is reported as -8% (active).
In the case of COc1ccc(C(O)c2cc3c(N)c(C(=O)Nc4cccc(Br)c4)sc3nc2C)cc1 (stereo not given), the growth is reported as 19.6% (inactive).
For COc1cccc(-c2nn(-c3ccccc3)cc2-c2ccnc(N3CCOCC3)c2)c1, the growth was 69.2% (inactive).
In the case of Cc1cc(C2(c3ccc(O)c(C)c3)OS(=O)(=O)c3ccccc32)ccc1O, the growth is reported as 98.9% (inactive).
For COc1ccc(C2=CC(c3ccc(Oc4ccnc5cc(Cl)ccc45)c(OC)c3)c3c(nc(OC)[nH]c3=O)N2)cc1 (stereo not given), the growth was 61.4% (inactive).
In the case of CNc1ccc2c(c1)c1ccccc1n2C, the growth is reported as 102% (inactive).
With O=c1cc(CNc2cc(F)cc(F)c2)c2ccc(I)cc2[nH]1 the growth was 19% (inactive).
For c1cc(-c2nnc(SSc3ncnc4nc[nH]c34)o2)ccn1, the growth was -9.07% (active).
In the case of COc1cc(-c2nc(C(=O)NCC(=O)NO)nn2-c2ccc(Cl)cc2)cc(OC)c1OC, the growth is reported as 112% (inactive).
In the case of CCOC(=O)c1c(C)oc2ncnc(N3CCN(C(=S)Nc4ccccc4)CC3)c12, the growth is reported as 85.2% (inactive).
In the case of CCCCCCNC(=O)Oc1ccc(/C(=C(\C)c2ccc(OC)cc2)c2ccc(OCCN(C)C)cc2)cc1, the growth is reported as 95.4% (inactive).
In the case of CSc1nc(NCCO)c(C#N)c(-c2cccc([N+](=O)[O-])c2)n1, the growth is reported as 105% (inactive).
CCOC(=O)c1coc(C(=O)OCC)c1C(=O)OCC was tested, and the growth was 107% (inactive).
With OC(c1cccc(-n2ccc(C(F)(F)F)n2)c1)c1cnccc1NC1CCCCCC1 (stereo not given) the growth was -59.4% (active).
For Oc1c(CN2CCOCC2)cc(COCc2ccccc2)c2cccnc12, the growth was 12.1% (inactive).
In the case of COc1ccc(N(c2nc(-c3ccc([N+](=O)[O-])cc3)cs2)C(C)C)cc1, the growth is reported as 20.4% (inactive).
O=C(CSc1cc[n+](CCCCO)c2ccccc12)n1ccc2ccccc21 was tested, and the growth was 108% (inactive).
With C#C[C@]1(O)CCC2C3CCc4cc(O)ccc4C3CC[C@@]21C (stereo not given in full) the growth was 12.1% (inactive).
In the case of Nc1cc(C(=O)O)cc(-n2c(O)c(C=C3N=c4ccccc4=N3)sc2=S)c1, the growth is reported as 105% (inactive).
In the case of Cc1ccc(-c2nc(C(Cl)Cl)nc3cc(-c4ccccc4)nn23)cc1, the growth is reported as -54.2% (active).
CCCCCCCCc1cc[n+](CC(=O)c2ccc(Br)cc2)cc1 was tested, and the growth was -87% (active).
In the case of CCOC(=O)c1c(NC(=O)c2ccccc2)sc2c3c(ccc12)OCN(C)C3, the growth is reported as -73.7% (active).
c1ccc(Cn2cc3c(c2-c2ccccc2)CCc2cnoc2-3)cc1 was tested, and the growth was 66.5% (inactive).
For COc1cc(Nc2c(C#N)cnc3cc(OCCCN4CCN(C)CC4)c(OC)cc23)c(Cl)cc1Cl, the growth was 56.2% (inactive).
In the case of O=C(Nc1ccc(I)cc1F)c1cc(Cl)ccc1O, the growth is reported as -1.5% (active).
